Inconclusive results are not listed. A number with no mark means an inactive call. Active and inactive are the calls of the source. Calls follow the shape of the dose curve; as a rule, active = well fitted inhibition curve with a large enough effect; inconclusive = small, poorly fitted or top-dose-only effect; inactive = no such curve, though single readings can be large or run the other way.

Sequence of Luciferin 4-monooxygenase (Photinus pyralis) (P08659 whole entry, looked up): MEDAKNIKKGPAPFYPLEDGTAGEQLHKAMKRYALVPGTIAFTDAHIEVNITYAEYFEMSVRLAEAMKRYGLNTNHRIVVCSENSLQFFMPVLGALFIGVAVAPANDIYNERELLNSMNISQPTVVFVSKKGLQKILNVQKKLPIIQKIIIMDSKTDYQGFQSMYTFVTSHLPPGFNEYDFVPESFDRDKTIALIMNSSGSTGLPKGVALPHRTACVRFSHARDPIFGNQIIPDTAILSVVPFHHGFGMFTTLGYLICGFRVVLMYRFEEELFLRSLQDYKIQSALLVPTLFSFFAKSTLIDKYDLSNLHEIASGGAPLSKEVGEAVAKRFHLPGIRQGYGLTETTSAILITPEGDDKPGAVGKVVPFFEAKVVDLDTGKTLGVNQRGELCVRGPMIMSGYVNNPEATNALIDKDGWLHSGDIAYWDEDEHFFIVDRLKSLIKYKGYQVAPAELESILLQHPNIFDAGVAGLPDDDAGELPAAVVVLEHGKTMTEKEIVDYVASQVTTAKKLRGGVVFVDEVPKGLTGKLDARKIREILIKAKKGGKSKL

This assay has as its target Luciferin 4-monooxygenase (Photinus pyralis) (UniProt P08659). Briefly: FLuc inhibitory activity for the follow-up compounds in a biochemical assay with an in-house formulation of detection reagent. The conditions noted are these: purified FLuc, luminescence; series mostly up to 25.6 µM; activity change, negative = inhibition: at the top concentration. The source says:
NCGC Assay Overview: Firefly (Photinus pyralis) luciferase is one of the most commonly used transcriptional reporters. It is considered one of the more dynamically responsive reporters - that is, responsive to changes in reporter transcription - as it requires no post-translational modifications and is enzymatically active directly after protein synthesis (Wood, 1998). With no endogenous expression in mammalian cells and without the requirement of external excitation, it offers very little background signal, thus generally providing excellent signal to background for most assays. Previous profiling work to determine the prevalence of compounds that affect FLuc enzymatic activity (PubChem AID 411) identified that ~3% of the MLSMR library (then at ~72K) inhibited FLuc (Auld et al., 2008). […] Of the compounds identified in this profile that inhibited FLuc, 151 compounds were selected for further analysis, in an effort to better understand their mode of inhibiting FLuc. The assay described here was to determine the activity of the compounds in a FLuc assay that used an in-house formulation of detection reagent.
NCGC Assay Protocol Summary: Reagents: 300mM Tris-HCl, 300mM Trizma base, 300mM MgCl, 1% Triton-X100, 5mM DTT, 500uM Coenzyme A trilithium salt (Sigma #C3019),450uM ATP (Sigma #A7699), 1mM D-luciferin sodium salt monohydrate (Biosynth #L8240); 10nM P. pyralis luciferase (Sigma #L9506) Control compounds used were two known firefly luciferase inhibitors (3-(5-(3-chlorophenyl)-1,2,4-oxadiazol-3-yl)benzoic acid and 5-(2-fluorophenyl)-3-phenyl-1,2,4-oxadiazole), and DMSO. Assay Summary: Six microliters of buffer containing firefly luciferase (final concentrations: 50mM Tris acetate, 10nM P. pyralis luciferase) are dispensed into each well of a Greiner white, solid-bottom 1536-well format plate using a flying reagent dispenser (FRD). These assay plates were then treated with 23nL of compound or DMSO using a Kalypsys pin tool, which allows for delivery of a 12-point intraplate titration of each compound to the assay plate (quantitative HTS), with final compound concentrations ranging from approximately ~25uM to 0.1nM. Three microliters of 3X in-house detection reagent was then delivered by FRD to each well (final concentrations in assay: 300mM Tris-HCl, 300mM Trizma base, 300mM MgCl, 1% Triton-X100, 5mM DTT, 500uM Coenzyme A trilithium salt, 450uM ATP, 1mM D-luciferin sodium salt monohydrate). Luciferase activity was then measured using a ViewLux CCD imager (PerkinElmer), with an average exposure time of 2-30 seconds (2X binning, medium/high gain).
Regarding `Cc1c(C)c2ccc(OCC(=O)Nc3ccccn3)c(C)c2oc1=O`, the Potency was 0.0874 µM (active).
Turning to `O=C(O)c1ccc(NC(=O)c2cc(S(=O)(=O)N3CCCCC3)c(Cl)cc2Cl)cc1`, the “activity change, negative = inhibition” value was -9.37%.
In the case of `Cn1c(N/N=C/c2cc3ccccc3nc2Cl)nc2ccccc21`, the “activity change, negative = inhibition” value is -15.9%.
As for `CN(C)S(=O)(=O)c1ccc(C(=O)Nc2ccccc2C(=O)O)cc1`, the “activity change, negative = inhibition” value is -6.75%.
As to `O=C(O)c1cccc(NC(=O)c2ccccc2NC(=O)c2ccccc2F)c1`, the “activity change, negative = inhibition” value was -13.8%.
Regarding `O=C(Nc1ccc(-c2nc3ccccc3s2)cc1)C1=COCCO1`, the Potency was 2.46 µM (active).
Turning to `O=C(O)c1cccc(NC(=O)c2ccc(Cl)c(S(=O)(=O)N3CCCCCC3)c2)c1`, the “activity change, negative = inhibition” value is -13.5%.
On to `Cc1ccc(C(=O)Nc2cccc(C(=O)O)c2)cc1`, for which the Potency was 13.8 µM (active).
For the compound `O=C(Nc1ccccc1C(=O)O)c1ccc(NC(=O)C2CCCCC2)cc1`, the “activity change, negative = inhibition” value is 3.23%.
Consider `Nc1ccc(-c2nc3cc(N)ccc3s2)cc1`, for which the Potency is 8.74 µM (active).
`Cc1cccc(C(=O)Nc2ccc(-c3nc4ccccc4s3)cc2Cl)c1`: the “activity change, negative = inhibition” value was 8.15%.
On the same count and under the same terms, with `O=C(O)c1cccc(NC(=O)c2cccc(NC(=O)C3CCCO3)c2)c1` (stereo not given) the figure was -14.9%; with `O=C(O)c1cccc(NC(=O)c2cccc(S(=O)(=O)N3CCc4ccccc43)c2)c1`, -6.28%.
In the case of `CCOc1ccc2nc(NC(=O)c3ccccc3)sc2c1`, the Potency is 6.19 µM (active).
Consider `COc1ccc(NS(=O)(=O)c2cccc(C(=O)Nc3ccccc3C(=O)O)c2)cc1`, for which the “activity change, negative = inhibition” value is -0.994%.
Consider `CN=c1scc(-c2ccccc2F)n1/N=C/c1ccc[nH]1`, for which the Potency is 0.123 µM (active).
As for `O=C(O)c1cccc(NC(=O)c2ccccc2NC(=O)c2ccco2)c1`, the “activity change, negative = inhibition” value is -24.1%.
`Cc1ccc(C(=O)O/N=C(\N)c2ccccn2)c(Cl)c1`: the Potency is 0.0619 µM (active).
With `CCOc1ccc2nc(NC(=O)c3ccccn3)sc2c1`, the Potency was 3.9 µM (active).
Take `Nc1ccccc1-c1nc2ccccc2s1`: the “activity change, negative = inhibition” value is -13.3%.
Regarding `O=C(Nc1ccccc1C(=O)O)c1cccc(S(=O)(=O)Nc2ccc(Br)cc2)c1`, the “activity change, negative = inhibition” value was 3.86%.
Turning to `O=C(O)c1ccc(NC(=O)c2ccccc2NC(=O)c2cccc(Br)c2)cc1`, the “activity change, negative = inhibition” value is -13.3%.
Consider `COc1ccc2nc(NC(=O)c3ccco3)sc2c1`, for which the Potency is 6.94 µM (active).
On to `Cc1ccc(C(=O)Nc2cccc(C(=O)O)c2)cc1S(=O)(=O)N1CCOCC1`, for which the “activity change, negative = inhibition” value was -8.83%.
In the case of `CC(=O)Nc1cccc(-c2nc3ccccc3s2)c1C`, the “activity change, negative = inhibition” value was -10.4%.
For `O=C(Nc1c(Cl)cc(Cl)cc1-c1nc2ccccc2s1)c1ccc(Br)o1`, the Potency is 13.8 µM (active).
Consider `Cc1ccc(C(=O)Nc2cccc(C(=O)O)c2)cc1S(=O)(=O)N1CCCCC1`, for which the “activity change, negative = inhibition” value is -17.8%.
For `CCOc1c(Cl)cc(C(=O)Nc2ccccc2C(=O)O)cc1Cl`, the “activity change, negative = inhibition” value was -14.5%.
For the compound `CCOC(=O)N1CCN(CC(=O)Nc2nc3ccc(OC)cc3s2)CC1`, the “activity change, negative = inhibition” value was 3.07%.
Consider `Cc1c(NC(=O)C(C)(C)C)cccc1-c1nc2ccccc2s1`, for which the “activity change, negative = inhibition” value was 2.61%.
On to `COc1cccc(-c2nc3ccccc3s2)c1`, for which the Potency was 7.79 µM (active).
Turning to `O=C(Nc1ccccc1-c1nc2ccccc2s1)c1cccnc1`, the “activity change, negative = inhibition” value is -17.1%.
The same measure, in the same setting: under `Cc1c(NC(=O)c2cc(-n3cnnc3)ccc2Cl)cccc1-c1nc2ccccc2s1` stands -8.49%; under `COc1ccc(-c2cccc(C(=O)Nc3cccc(C(=O)O)c3)c2)cc1`, -0.002%.
Regarding `O=C(Nc1ccccc1C(=O)Nc1ccccc1C(=O)O)c1ccccc1`, the “activity change, negative = inhibition” value was -4.17%.
Consider `Cc1c(NS(C)(=O)=O)cccc1-c1nc2ccccc2s1`, for which the “activity change, negative = inhibition” value is 4.59%.
Turning to `Nc1ccc2nc(-c3ccc(O)cc3)sc2c1`, the Potency was 6.19 µM (active).
For the compound `Cc1ccccc1C(=O)Nc1cccc(C(=O)Nc2ccccc2C(=O)O)c1`, the “activity change, negative = inhibition” value is -7.54%.
Regarding `CCCC(=O)Nc1nc2ccc(OCC)cc2s1`, the “activity change, negative = inhibition” value was -37.4%.
Take `CC(C)(C)NC(=O)c1ccccc1-c1nc2ccccc2s1`: the “activity change, negative = inhibition” value was 16.5%.

The values above are taken from PubChem BioAssay AID602475 (National Center for Advancing Translational Sciences (NCATS), 2012).
